Results on 58 compounds are retold here after PubChem BioAssay AID1645857 (Buhrlage Lab, Dana-Farber Cancer Institute and Novartis …, 2021).

Among all 47,000 compounds or so, about 1,400 (3%) were called active. What follows is part of a selection rich in actives, with near analogues and random picks from the rest. A number with no mark means an inactive call. No stated cut-off is given here; in the data, active means inhibition above about 30%; inactive means the rest.

In this experiment the target is Ubiquitin carboxyl-terminal hydrolase 28 (Homo sapiens) (UniProt Q96RU2). The experiment can be described thus: blocks human USP28 ubiquitin-rhodamine cleavage (AID 1645857). The following applies: purified USP28, Ub-rhodamine cleavage fluorescence, 30 min; at 25 µM; stronger effect = higher value.
Sequence of Ubiquitin carboxyl-terminal hydrolase 28 (Homo sapiens) (Q96RU2 whole entry, looked up): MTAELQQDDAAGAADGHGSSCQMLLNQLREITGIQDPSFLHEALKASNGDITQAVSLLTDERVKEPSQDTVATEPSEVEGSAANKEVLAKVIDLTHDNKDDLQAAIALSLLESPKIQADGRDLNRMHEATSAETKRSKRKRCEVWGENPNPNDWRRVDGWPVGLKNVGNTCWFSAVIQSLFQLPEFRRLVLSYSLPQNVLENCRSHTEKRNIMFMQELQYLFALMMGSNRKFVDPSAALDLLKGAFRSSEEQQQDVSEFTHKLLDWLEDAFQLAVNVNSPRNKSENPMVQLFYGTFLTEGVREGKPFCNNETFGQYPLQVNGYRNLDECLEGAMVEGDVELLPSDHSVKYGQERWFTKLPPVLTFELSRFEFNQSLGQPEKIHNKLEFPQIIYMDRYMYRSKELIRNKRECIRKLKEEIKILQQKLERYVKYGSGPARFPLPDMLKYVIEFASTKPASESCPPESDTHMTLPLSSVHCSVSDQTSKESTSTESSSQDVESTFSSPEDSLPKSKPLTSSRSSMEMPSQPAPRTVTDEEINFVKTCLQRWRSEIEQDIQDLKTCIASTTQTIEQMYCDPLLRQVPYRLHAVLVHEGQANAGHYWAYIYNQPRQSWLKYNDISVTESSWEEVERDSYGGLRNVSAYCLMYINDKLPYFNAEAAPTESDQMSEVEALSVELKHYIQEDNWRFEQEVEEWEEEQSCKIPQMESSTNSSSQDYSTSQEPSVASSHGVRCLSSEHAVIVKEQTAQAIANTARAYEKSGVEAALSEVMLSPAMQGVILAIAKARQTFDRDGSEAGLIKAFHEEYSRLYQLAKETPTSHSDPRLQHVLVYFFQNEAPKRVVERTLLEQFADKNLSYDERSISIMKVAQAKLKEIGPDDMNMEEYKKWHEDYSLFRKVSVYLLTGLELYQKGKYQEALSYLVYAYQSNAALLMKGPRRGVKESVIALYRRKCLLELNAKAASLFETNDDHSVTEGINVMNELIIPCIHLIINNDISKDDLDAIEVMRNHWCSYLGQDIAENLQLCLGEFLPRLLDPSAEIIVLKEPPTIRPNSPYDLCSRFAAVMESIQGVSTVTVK
As to `Cc1ccc(CC(=O)Nc2nnc(C3CC(=O)N(c4ccc(C)c(C)c4)C3)s2)cc1` (stereo not drawn), the inhibition is 13.1%.

Take `C=C1CCC2[C@](C)(CCC[C@]2(C)C(=O)OC)[C@H]1CCc1ccoc1C[N+](C)(C)Cc1ccccc1` (stereo partly drawn): the inhibition is 50.6% (active).

On to `O=c1c2[nH]c3ccc(Cl)cc3c2ncn1Cc1cccnc1`, for which the inhibition was -8.15%. For the compound `Cc1ccc(NC(=O)NCc2nnnn2-c2ccccc2)cc1C`, the inhibition is 5.32%. In the case of `CCC(C)[C@H](NS(=O)(=O)c1ccc(C)cc1)C(=O)N1CCC(C(=O)N[C@H](Cc2c[nH]c3ccccc23)C(=O)O)CC1` (stereo partly drawn), the inhibition is -2.54%. Turning to `O=C(c1cc2c(=O)n3ccccc3nc2n1Cc1ccccc1)N1CCN(c2ccccc2)CC1`, the inhibition is -0.309%. To `CN(Cc1cccnc1Oc1ccccc1)C(=O)c1cnccn1` belongs -1.11%; to `COc1cc(OC)cc(C(=O)Nc2ccc(S(=O)(=O)Nc3cc(C)on3)cc2)c1`, 12.8%. Take `CSc1ncccc1C(=O)OCc1ccc(Br)cc1`: the inhibition was 76.8% (active). `CCc1cc(=O)oc2cc(C)cc(OCC(=O)N3CCC4(O)CCCCC4C3)c12` (stereo not drawn): the inhibition was -0.0724%.

Take `CCc1ccc(NC(=O)CSc2nnc(-c3cnccn3)n2Cc2ccco2)cc1`: the inhibition was -5.3%.

Regarding `CCn1cc(C(=O)OCC(=O)Nc2cc(F)ccc2F)c(=O)c2ccc(C)nc21`, the inhibition is -0.0765%. On to `O=C(CCc1nnc2ccc(N3CCOCC3)nn12)N1CCC(Cc2ccccc2)CC1`, for which the inhibition is 3.03%.

Take `COc1ccc(CNC(=O)c2[nH]nc3c2CCc2ccccc2-3)cc1`: the inhibition was 30.6% (active). As for `Cc1nc(-c2cccc(S(=O)(=O)NCc3ccc(Cl)cc3)c2)no1`, the figure is 15.5%; as for `Fc1ccc(-n2cc(-c3ccccc3)c3c(NCc4ccco4)ncnc32)cc1`, -4.6%.

Regarding `COc1cccc(C2c3[nH]c4ccccc4c3C[C@@H]3C(=O)N(CCCn4ccnc4)CC(=O)N23)c1` (stereo partly drawn), the inhibition is -0.857%. As for `COc1ccc(NC(=O)CCN2C(=O)c3cccnc3Sc3ccccc32)cc1`, the inhibition was 9.9%.

On to `O=C(O)c1cc(-c2ccc(-c3ccccc3F)o2)nc2ccc(F)cc12`, for which the inhibition is -179%. With `Cc1ccc(CNC(=O)CCCn2c(=O)c3sccc3n(CC(=O)OCc3ccccc3)c2=O)cc1`, the inhibition is 45.6% (active). Regarding `Cc1ccc(NC(=O)Cc2sc(Nc3ccc(C)cc3)nc2O)cc1`, the inhibition was 75.6% (active).

On to `COc1cccc(N2C(=O)c3cccnc3C2Nc2ccc(C)c(C)c2)c1` (stereo not drawn), for which the inhibition is -14.4%.

As for `CC(=O)C(CC(=O)N1CCCC1)C(=O)Nc1ccc(Cl)cc1` (stereo not drawn), the inhibition is 8.14%. For the compound `O=c1[nH]oc(O)c1-c1ncc(C(F)(F)F)cc1Cl`, the inhibition was 8.59%. For the compound `CSc1ccccc1NC(=O)c1ccc(N2CCCC2)nn1`, the inhibition was 3.05%. For `Cc1ccc(C(=O)Nc2nc3c(s2)CCC3C(=O)NCc2ccncc2)cc1` (stereo not drawn), the inhibition was 37.1% (active). As for `COc1ccc(CCNC(=O)c2ccccc2OCc2ccc(F)cc2)cc1`, the inhibition was 10.8%. Take `COc1ccc(OC)c(-n2c(CNC(=O)c3ccco3)nnc2SCC(=O)N2CCc3ccccc32)c1`: the inhibition was 0.00951%. To `O=C1CO[C@H]2CN(Cc3ncc[nH]3)C[C@H]2N1c1ccccc1` belongs 19.7%; to `CC(C)C(=O)Nc1nc2ccc(CCC(=O)Nc3ccc(F)cc3)cc2s1`, -0.104%; to `Cc1c(C(=O)NC2CCCCC2)oc2ccccc12`, 3.81%.

As for `COc1ccccc1NC(=O)N1CCN(Cc2nc3ccccc3o2)CC1`, the inhibition is -5.25%. For the compound `Cc1c(-c2noc(-c3cccc(N(C)C)c3)n2)nnn1Cc1cccc(F)c1`, the inhibition is -4.14%. Regarding `Cc1cccc(NC(=O)c2ccc(N3CCC(C)CC3)c([N+](=O)[O-])c2)c1C`, the inhibition is -2.68%. With `Cc1nn(-c2ccccc2)c(C)c1S(=O)(=O)N1CCN(c2ccccn2)CC1`, the inhibition was -7.5%. On to `Cc1ccc(NC(=O)Cc2nc(-c3ccccc3)n[nH]2)cc1`, for which the inhibition was -4.45%. Turning to `O=C(NCC(c1cccnc1)N1CCc2ccccc2C1)c1cccc(F)c1` (stereo not drawn), the inhibition is -8.37%.

With `COc1ccc(NC(=O)C2=C(C)Nc3ncnn3C2c2cccc(OCc3ccc(F)cc3)c2)c(OC)c1` (stereo not drawn), the inhibition was 46.2% (active). Regarding `Cn1nc(C2CCCN(Cc3cc(F)cc(F)c3)C2)c2nccnc21` (stereo not drawn), the inhibition was -9.38%. Turning to `COc1ccc(Oc2nc(C)c(-c3ccccc3)cc2C#N)cc1`, the inhibition is 13.9%.

Consider `Cn1c(CCNC(=O)c2ccc(C(C)(C)C)cc2)nc2cccnc21`, for which the inhibition was -229%. For `CC1(C(=O)NC2CCCCCC2)Cn2c(nc3ccccc32)C(=O)N1CCc1ccccc1` (stereo not drawn), the inhibition is -1.29%.

As for `COC(=O)c1cccnc1-n1c(=O)c2cccnc2n(CC(=O)Nc2ccc(C)c(F)c2)c1=O`, the inhibition was -12.4%. Consider `Clc1cc2nc(N3CCN(c4ccccn4)CC3)c3nncn3c2cc1Cl`, for which the inhibition is 36.5% (active). Turning to `COc1cccc(C(=O)N2CCCC2c2nc(-c3ccccc3)no2)c1` (stereo not drawn), the inhibition is 1.43%.

Take `Oc1cccc2nc3c(O)cccc3nc12`: the inhibition is 61.8% (active). For `Cc1[nH]c(C(=O)N2CCCC(C(=O)NCc3cccnc3)C2)c(C)c1C` (stereo not drawn), the inhibition is -6.57%. To `COc1ccccc1C(=O)Nc1cccc(Oc2ccccc2)c1` belongs 19.6%; to `O=C(CN1CCC2(CC=CCN(CCc3ccccc3)C2=O)CC1)Nc1ccc(F)cc1`, -25.4%. Regarding `COc1ccc(CNC(=O)c2ccccc2-c2ncc(-c3ccccc3)o2)cc1`, the inhibition was 21.9%.

For `COc1ccc(-c2nc(-c3nnn(Cc4cccc(F)c4)c3C)no2)cc1`, the inhibition is 19.7%. As for `COc1cc(-c2nc3sc4c(c3c(=O)[nH]2)CCC(C)C4)ccc1OCc1ccc(C)cc1` (stereo not drawn), the figure is 13.3%. To `C=C(CCC(C(=O)O)[C@H]1[C@H](O)C[C@@]2(C)C3=C(CC[C@]12C)[C@@]1(C)CC[C@H](OC(C)=O)C(C)(C)[C@@H]1CC3)C(C)C` (stereo partly drawn) belongs 3.27%. As for `Cn1cc(CCNC(=O)Nc2cc(F)ccc2F)c2cccnc21`, the figure is 44.1% (active). Regarding `Cc1cc(C)n2nc(C(=O)N(C)C(c3ccccc3)c3ccccc3)nc2n1`, the inhibition was 5.86%. In the case of `C#CCOc1ccc(CN2CCc3nc(-c4cccnc4)[nH]c(=O)c3C2)cc1OC`, the inhibition is -1.43%. Turning to `O=C(Cc1nnc2c(-c3nc(C4CC4)no3)cccn12)Nc1ccccc1`, the inhibition is 11%. To `COc1ccc2c(c1)OC[C@@H](Cc1ccccc1)N(Cc1ccncc1)[C@H]2C` belongs 8.99%.
